Compound activity (PubChem BioAssay)
This is a sample that favours compounds with a hit; in the whole collection about 21% have one here.
Shiga inhibitor = inhibitors of Shiga toxin in Vero cells | inhibition, % at 38.7 µM | AID 2315 | hit rate 9.2% among 290,000 | Vero cells, Shiga toxin protein synthesis inhibition reporter; in the data active means inhibition mostly above about 28%, no sharp cut-off; inactive means mostly below about 43%; further: 0% is about no effect
Pf growth 48h = inhibits P. falciparum growth in the first generation, 48 h; P. falciparum luciferase growth in erythrocytes, 48 h; Potency, µM (highest dose often 28.7 µM), without a hit: top-dose activity change, negative = inhibition, most hits filed as inhibitors; hit rate 5.9% among 310,000; further: potency means the concentration at half of the fitted maximal effect; on the % scale 0 is the no-effect control and ±100 the full control effect
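Firefly luciferase activity from engineered P. falciparum reports growth; inhibitors lower the luminescent signal. Cultures contained 2% hematocrit erythrocytes at 0.1% final parasitemia.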
HCV inhibitor = blocks hepatitis C virus. Huh7.5.1 HCVcc-Cre infection, luciferase reporter, 44 h. Potency, µM (series often up to 41.8 µM), inactives show top-dose activity change, negative = inhibition, actives largely listed as inhibitors. hit rate 3.4% among 340,000; further: potency means the concentration at half of the fitted maximal effect; on the % scale 0 is the no-effect control and ±100 the full control effect
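Antiviral activity was scored by luciferase reporter output from cells infected with HCVcc-Cre (~0.5 moi) in presence of compound, 44 h infection period, cells seeded 1,000/well 4 h prior.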
HCMV inh = inhibitors of human cytomegalovirus. activity change, negative = inhibition, % at 57.5 µM. HFF cells, HCMV-luciferase reporter, 72 h; hits give low values. hit rate 4.5% among 410,000; in the data active means activity change below about -60%; inconclusive means no clear call, values can overlap the other calls; inactive means above about -39%; further: on the % scale 0 is the no-effect control and ±100 the full control effect
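Luciferase read-out from HCMV-luciferase-infected HFFs (MOI 1 PFU/cell) 72 h post infection at 37C; compounds added after 16 h cell attachment; activity normalized between buffer-only basal and Salinomycin (10uM) inhibitor controls.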
Pf growth 96h = P. falciparum growth inhibition at 96 hour, primary screen for plastid delayed-death inhibitors; P. falciparum luciferase reporter growth, 96 h; Potency, µM (highest dose often 28.7 µM), inactives show at the highest dose activity change, negative = inhibition, most hits filed as inhibitors; hit rate 6.9% among 320,000; AID 504834; further: potency means the concentration at half of the fitted maximal effect; on the % scale 0 is the no-effect control and ±100 the full control effect
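Compounds incubated with erythrocytes infected by luciferase-expressing P. falciparum (2% hematocrit, 0.05% parasitemia final) for 96 hours, 37 C in 5% CO2. Growth inhibition scored as decreased luciferase luminescence.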
Cycloheximide cs = counter-screen hit for Shiga toxin inhibitors, cycloheximide; cell reporter, cycloheximide protein synthesis inhibition counterscreen; max response, %; hit rate 12% among 300,000; AID 2314; in the data active means max response mostly above about 13%, no sharp cut-off; inactive means mostly below about 14%; further: read at 38.3 µM for the half of the compounds with a filed dose; 0% is about no effect
* hit, by the source's call; ? = inconclusive; · = no result shown; [ ] = remark or other dose. Unless noted, the call rests on the fitted dose curve; in most records, active means well fitted inhibition curve with a large enough effect; inconclusive means small, poorly fitted or top-dose-only effect, or another doubt; inactive means no such curve, though single readings can be large or run the other way.

SMILES	Shiga inhibitor	Pf growth 48h	HCV inhibitor	HCMV inh	Pf growth 96h	Cycloheximide cs
O=C(Cc1cccs1)N/N=C/c1ccccc1	27	27%	-4%	55	7%	15
O=C(CNC(=O)c1ccc(Cl)cc1Cl)OC1CCCCC1=O (stereo unspecified)	·	·	15%	-29	·	·
CCCCCCCCCCCCCCCC[n+]1cccc(C(=O)N(CC)CC)c1	-13	5.2µM*	6%	-31	2.6µM*	-1
Cc1onc(-c2c(F)cccc2Cl)c1C(=O)Oc1ccccc1	·	·	·	-11	·	·
CCN(CC)S(=O)(=O)c1ccc2c(c1)nc(SCC(=O)N1CCCCCC1)n2-c1ccc(OC)cc1	-4	13µM*	?	-33	·	-3
Cc1ccc(NC(=O)C2CCN(c3ncccn3)CC2)cc1F	·	·	·	-25	·	·
O=C(CC(=O)Nc1ccc(F)cc1F)Nc1ccc(F)cc1F	-3	-12%[0.00184 µM]	13%	-19	-3%	9
CC(=O)c1cc(C#N)c(N(C)Cc2ccccc2)nc1C	1	-9%	-23%	17	-3%	18
C/C(=N/NC(=O)c1ccco1)c1ccc(Br)s1	35*	28%	-13%	?	10%	26*
CC1CCCC(NCC(=O)Nc2ccc(C(N)=O)cc2)C1C (stereo unspecified)	10	-15%	16%	24	3%	-1
Cc1ccc(S(=O)(=O)N(C)C)cc1NC(=O)COC(=O)/C(=C/c1ccc(F)cc1)c1cccs1	14	2%	11µM*	3	-3%	-4
O=C(Nc1cccnc1Cl)c1cccnc1Cl	-11	·	16%	48	25%	-4
O=C1C(Cl)=C(N2CCCCCC2)C(=O)N1c1ccccc1Cl	3	9%	-11%	3	10%	9
COc1cc(CCC(=O)N2CCN(c3ncccn3)CC2)cc(OC)c1OC	1	-6%	-22%	-16	-21%[5.75 µM]	-1
COc1cccc(C(=O)N/N=C(\C)c2ccc(NC(=O)Cc3ccccc3)cc2)c1OC	27	?	-16%	111	?	18*
CCOc1cc(/C=C2\NC(=O)NC2=O)ccc1OC(C)C(=O)O (stereo unspecified)	-3	-6%	4%	-2	-26%	-2
CC(=O)Nc1ccc(S(=O)(=O)Nc2nnc(CC(C)(C)C)s2)cc1	76*	-3%	16%	-33	?	22*
CN(Cc1ccccc1)c1nc(N)c([N+](=O)[O-])c(Nc2cccc(F)c2)n1	8	·	11µM*	44	?	2
CCOc1cc(NC(=S)NCC2CCCO2)c(OCC)cc1NC(=O)c1cccc(C)c1 (stereo unspecified)	-9	?	?	-30	12µM*	-3
Cc1ccc(CNC(=O)c2ccc(N3CCC4(CC3)CC(c3ccccc3)=NO4)c(N)c2)cc1	-7	-13%	?	-29	33%	2
O=C1C=C(c2cccc(Cl)c2)C[C@@H](c2ccc(Cl)cc2)C1	·	3.3µM*	9%	-40	2.1µM*	·
c1ccc(Cn2nnnc2CN2CCN(c3ncccn3)CC2)cc1	6	-9%	13%	9	4.7µM*	-4
